Inconclusive results are not listed. Where a call stands in place of a potency, no number is given. Calls of active or inactive are those of the source. Unless noted, calls come from the whole dose curve; as a rule, active = well fitted cell-killing curve with a large enough effect in the repeat runs; inconclusive = weak or mixed curves, or effect the other way; inactive = no such curve, though single readings can be large or run the other way.

One experiment is described as follows: qHTS assay for small molecule activators of the heat shock response signaling pathway - cell viability counter screen (AID 743209). Note: nearly all actives have a fitted effect of over 50% in size. As to conditions: HSE-bla HeLa viability, CellTiter-Glo luminescence, 5 h; series mostly up to 62.6 µM. In a few lines: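 Cytotoxicity counter screen run in parallel with the HSE beta-lactamase reporter, using the same wells. HeLa HSE-bla cells received compound for 5 h at 37 C; ATP-based CellTiter-Glo luminescence was measured after 30 min at room temperature.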
`Clc1ccc(C(Cl)(Cl)Cl)c(Cl)c1`: the Potency result was “inactive”.

Regarding `CN(C)CCc1c[nH]c2ccc(O)cc12`, the Potency entry was “inactive”. For the compound `CC(C)OC(=O)C(O)(c1ccc(Cl)cc1)c1ccc(Cl)cc1`, the Potency result is “inactive”.

The next experiment in a line: qHTS assay for small molecule activators of the heat shock response signaling pathway (AID 743210; active = well fitted activation curve with a large enough effect in the signal ratio in the repeat runs, with a control signal flat, not every such curve was filed as active; the % refers to the signal ratio). Particulars: HeLa HSE-bla reporter, beta-lactamase ratio, 5 h; series mostly up to 62.6 µM. The method in brief: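 Fluorescence from a cleaved B/G FRET substrate (2.5 h, room temp) reports HSE-driven beta-lactamase in HeLa cells treated 5 h at 37 C with DMSO-dissolved compounds.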
Regarding `CC(C)(C)c1cc([N+](=O)[O-])cc(C(C)(C)C)c1O`, the Potency result is “inactive”. For the compound `BrCBr`, the Potency result was “inactive”. Turning to `COc1ccc(/C(=C/C(=O)N2CCOCC2)c2ccc(Cl)cc2)cc1OC`, the Potency entry is “inactive”.

For the compound `BrC(Br)Br`, the Potency entry is “inactive”. In the case of `N#CNC#N`, the Potency entry is “inactive”. On the same count and under the same terms, the entry for `COc1cc(N)c(Cl)cc1C(=O)NC1CN2CCC1CC2` (stereo not drawn) is “inactive”; for `Fc1cccc(Cl)c1CCl` it is “inactive”; for `CCCCCCCCCCCCCN1CC(C)OC(C)C1` (stereo not drawn) it is “inactive”. In the case of `CC(C)CCCCCOC(=O)c1ccccc1C(=O)OCCCCCC(C)C`, the Potency entry was “inactive”. The same measure, in the same setting: the entry for `O=[N+]([O-])c1ccc(Oc2ccc(C(F)(F)F)cc2[N+](=O)[O-])cc1` is “inactive”. For `CC(=O)Nc1ccc2c(c1)Cc1ccccc1-2`, the Potency result is “inactive”. On the same count and under the same terms, in the case of `CC(C)OS(C)(=O)=O` it was “inactive”; in that of `CCOC(=O)OC1=C(c2cc(C)ccc2C)C(=O)NC12CCC(OC)CC2` (stereo not drawn), “inactive”. Turning to `FC(F)(F)c1cccc(C2=CCN(CCc3ccc4ccccc4c3)CC2)c1`, the Potency entry is “inactive”.

Turning to `O=C1NCN(c2ccccc2)C12CCN(CC1COc3ccccc3O1)CC2` (stereo not drawn), the Potency result is “inactive”. For `C[C@]12CC[C@H]3[C@@H](CCC4=CC(=O)CC[C@@]43C)[C@@H]1CC[C@@H]2O`, the Potency result is “inactive”. On to `Clc1ccc(C(c2ccc(Cl)cc2)C(Cl)(Cl)Cl)cc1`, for which the Potency result is “inactive”. On to `NNC(=O)c1ccccc1`, for which the Potency result was “inactive”. On the same count and under the same terms, the entry for `ClC(Cl)=C(Cl)Cl` is “inactive”. For the compound `C[C@]12CC[C@@H]3c4ccc(OC(=O)N(CCCl)CCCl)cc4CC[C@H]3[C@@H]1CC[C@@H]2O`, the Potency entry was “inactive”.

The values above are taken from PubChem BioAssay (Tox21).
